The list is not random: actives were taken first. Their share in the collection is about 9%.
HttQ103 aggreg: qHTS Multiplex Assay to Identify Dual Action Probes in a Cell Model of Huntington: Aggregate Formation (GFP); AID 1688, 2009; PC12 HttQ103-GFP aggregates, Acumen cytometry, 40 h; Potency, µM (highest dose often 46.1 µM), most hits filed as inhibitors; actives 1.1% (n = 220,000); note: nearly all actives have a fitted effect of over 60% in size
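Compounds (qHTS titration) were added to PC12 cells expressing an ecdysone-driven HTT exon 1 Q103–GFP fusion after induction with 100 nM tebufenozide. Aggregate formation was measured as GFP objects in cell lysates.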
Luc counter: Counterscreen for Luciferase (Kinase-Glo TM) Inhibition; Luciferin 4-monooxygenase (Photuris pensylvanica), Q27757; Kinase-Glo luciferase, ATP luminescence, 8 min; Potency, µM (highest dose often 38.3 µM), actives largely listed as inhibitors; actives 0.28% (n = 200,000); note: nearly all actives have a fitted effect of over 60% in size
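Compound is pinned into ATP-containing buffer (10 uM ATP, imidazole pH 7.2, 7 mM MgCl2). Kinase-Glo luciferase reagent is then added. Light output is recorded following an 8-min room-temperature incubation.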
ALDH1A1 block: qHTS Assay for Inhibitors of Aldehyde Dehydrogenase 1 (ALDH1A1); Aldehyde dehydrogenase 1A1 (Homo sapiens), P00352; Purified ALDH1A1, NADH fluorescence, propionaldehyde substrate; Potency, µM (top dose mostly 75.3 µM), most hits filed as inhibitors; actives 7.3% (n = 220,000); AID 1030, 2008; active = well fitted inhibition curve with a large enough effect, not every such curve was filed as active; inconclusive = small, poorly fitted or top-dose-only effect, or another doubt; inactive = no such curve, though single readings can be large or run the other way
Lamin A splicing: qHTS Assay for Modulators of Lamin A Splicing; HeLa LMNA splicing GFP/RFP minigene ratio, 48 h; Potency, µM (top dose mostly 46.1 µM), actives largely listed as inhibitors; actives 0.01% (n = 200,000); active = well fitted inhibition curve with a large enough effect in the signal ratio, with a control signal flat, not every such curve was filed as active; inconclusive = small, poorly fitted or top-dose-only effect, or effect the other way, or a change in a side signal; the % refers to the signal ratio
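Read-out is the ratio of GFP to DsRed2 object intensity, acquired by 488 nm laser-scanning cytometry on HeLa lamin A-EGFP minigene reporter cells. Compound incubation 48 hrs at 37 °C in Opti-MEM with 2% FBS; DMSO 0.5% final.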
HTT cytoprotect: qHTS Multiplex Assay to Identify Dual Action Probes in a Cell Model of Huntington: Cytoprotection (ATP) | Potency, µM (top dose mostly 56.4 µM), actives largely listed as activators | AID 1471, 2008 | PC12 HTT-Q103 induced, cytoprotection, ATP luminescence, 40 h | actives 0.14% (n = 230,000); note: nearly all actives have a fitted effect of over 45% in size
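Readout: ATPlite luminescence (ATP level). Model: stable PC12, inducible Htt exon1 Q103-GFP. Inducer: tebufenozide, 100 nM final. Compounds: dose series. No G418 in medium.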
HPGD inh: qHTS Assay for Inhibitors of HPGD (15-Hydroxyprostaglandin Dehydrogenase); 15-hydroxyprostaglandin dehydrogenase [NAD(+)] (Homo sapiens), P15428; purified HPGD, NADH fluorescence kinetic, PGE2 substrate; Potency, µM, most hits filed as inhibitors; actives 4.3% (n = 150,000); AID 894, 2007; active = well fitted inhibition curve with a large enough effect, not every such curve was filed as active; inconclusive = small, poorly fitted or top-dose-only effect, or another doubt; inactive = no such curve, though single readings can be large or run the other way
Target sequence (P15428 whole entry, looked up): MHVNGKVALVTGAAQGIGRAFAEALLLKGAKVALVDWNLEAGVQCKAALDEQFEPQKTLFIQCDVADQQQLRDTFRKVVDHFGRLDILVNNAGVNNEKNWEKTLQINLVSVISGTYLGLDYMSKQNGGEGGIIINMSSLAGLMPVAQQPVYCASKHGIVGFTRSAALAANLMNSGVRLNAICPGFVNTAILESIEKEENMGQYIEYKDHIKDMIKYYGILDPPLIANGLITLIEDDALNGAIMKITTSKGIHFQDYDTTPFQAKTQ
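20 nM HPGD preincubated 15 min at room temperature with compound in 50 mM Tris-HCl pH 8, 0.01% Tween 20. Started with 1 mM NAD+ and 30 uM prostaglandin E2; NADH fluorescence (360/450 nm) read 5 times over 30-s intervals, last minus first.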
Numbers stand for hits; 0 = inactive; ? = inconclusive; - = not tested or not shown; [ ] = remark or other dose. Unless noted, calls come from the whole dose curve; as a rule, active = well fitted curve in the direction sought with a large enough effect; inconclusive = small, poorly fitted or top-dose-only effect, or another doubt; inactive = no such curve, though single readings can be large; an effect the other way counts as inactive or inconclusive.

SMILES | HttQ103 aggreg | Luc counter | ALDH1A1 block | Lamin A splicing | HTT cytoprotect | HPGD inh
O=C(c1ccc(-c2ccc([N+](=O)[O-])cc2)o1)N1CCCCC1 | 0 | 0 | 11µM | ? | 0[10 µM] | 7.1µM
O=C(Nc1ccc(N2CCN(C(=O)c3ccco3)CC2)c(Cl)c1)c1cc2ccccc2o1 | ? | 0 | ? | ? | 0 | ?
Cc1cc(N=NC(=O)c2ccccc2)ccc1O | 0 | 0 | 22.4µM | 0 | 0[10 µM] | -
O=C(CCl)N(C/C=C/c1ccccc1)c1ccc2c(c1)OCCO2 | ? | 0 | 0.79µM | ? | 0 | -
COC(=O)NC(/C(C(=O)OC)=C(\C)NCc1ccccc1)c1ccc2ccccc2c1 (configuration not stated) | - | - | 3.5µM | - | 0[10 µM] | -
CC1=C(C(=O)Nc2ccc(C)cc2C)C(c2ccccc2C)n2ncnc2N1 (configuration not stated) | - | - | - | 0 | - | -
COc1ccc(NC(=O)COC(=O)c2ccc([N+](=O)[O-])o2)cc1Cl | 0 | 0 | 22.4µM | 0 | 0 | -
Cc1cc(C)n(-c2ccc(C(=O)NCc3cccs3)cc2)n1 | 0 | 0 | 0 | 0 | 0 | ?
COc1cc(C(=O)c2ccccc2)c([N+](=O)[O-])cc1OC | 0[9.22 µM] | - | - | - | 0[10 µM] | -
O=C(COc1ccccc1)NCCSCc1ccco1 | 0 | 0 | ? | 0 | 0[10 µM] | 22µM
Cc1nc2ccccc2n1CCC(=O)O | 0 | 0 | 0 | 0 | 0[10 µM] | 0
CN(C)C(=O)c1ccc(-c2nnc(NCc3ccccc3)c3ccccc23)cc1 | ? | 0 | ? | 0 | 0[10 µM] | 2.5µM
Cc1cccc(NC(=O)CC2S/C(=N/c3nccs3)N(C)C2=O)c1 (configuration not stated) | 0 | 0 | 0 | 0 | 0 | 0
CCOc1cc(OCC)cc(C(=O)NC(=S)Nc2cccc(C(F)(F)F)c2)c1 | 0 | 0 | 3.5µM | 0 | 0 | 0
CCOc1ccc(C(=O)COc2ccc(NC(C)=O)cc2)cc1 | 0 | 0 | 0 | 0 | 0[10 µM] | 0
Cc1sc(NC(=O)c2sc3nc4c(C)cccc4cc3c2N)c(C#N)c1C | ? | 0 | 2.82µM | 0 | 0 | 7.08µM
O=C(CSc1ccc2nnc(-c3ccncc3)n2n1)N1CCc2ccccc21 | 0 | 0 | 0 | 0 | 0[10 µM] | 0
CC(C(=O)OCC(=O)Nc1cccc(S(=O)(=O)N(C)C)c1)N1C(=O)c2ccccc2C1=O (configuration not stated) | 0 | 0 | 0 | 0 | 0 | -
COc1ccc(/C=C2/SC(=S)N(n3c(C)ccc3C)C2=O)cc1 | 0[9.22 µM] | 0 | 6.31µM | 0 | 0 | 0
C=CCn1c(-c2csc(-c3ccc(OC)c(OC)c3)n2)n[nH]c1=S | 0 | 0 | 0 | ? | 0[10 µM] | -
Oc1cccc2ccc(SSc3ccc4cccc(O)c4n3)nc12 | - | 0[7.66 µM] | 3.98µM | - | 0[10 µM] | 0.562µM
NC(=O)Oc1cccc(OC(N)=O)c1 | 0[9.22 µM] | - | 0 | - | 0[10 µM] | -
S=c1[nH]nc(-c2ccccn2)n1/N=C/c1cccs1 | 0 | 0 | 0 | 0 | - | 0
Cc1ccc(NC2=C(Cl)C(=O)OC2OC(=O)c2ccco2)cc1 (configuration not stated) | 0 | 0 | 0 | ? | 0 | 0
O=C(CCCOc1ccc(Cl)cc1Cl)NCc1ccncc1 | 0[9.22 µM] | 0 | 20µM | 0 | ? | -
SMILES | HttQ103 aggreg | Luc counter | ALDH1A1 block | Lamin A splicing | HTT cytoprotect | HPGD inh
COc1cccc(C(=O)NC(=S)Nc2ccc(Cl)c(C(=O)O)c2)c1 | 0 | 0 | ? | 0 | 0 | 0
COc1ccc(-c2[nH]ncc2CN2CCCC2c2nonc2C)c(F)c1 (configuration not stated) | 0[9.22 µM] | 0 | ? | 0 | 0[10 µM] | -
Cc1ccc(/C=c2\sc3n(c2=O)CN(c2cccc(Br)c2)CN=3)o1 | 0 | 0 | 20µM | 0 | 0 | 0
Cc1cc(C)cc(Nc2cc(=O)n(C3CCCCC3)c(=O)[nH]2)c1 | ? | 0 | 0.45µM | 0 | 0 | 0
NCCCCCC(=O)Nc1ccncc1 | 0[9.22 µM] | - | - | - | 0[10 µM] | -
CCN(CC)c1ccc(CNC23CN4CN(CN(C4)C2)C3)cc1 | 0 | 0 | 5µM | ? | 0 | 0
Cc1cc(C)c2c(CN3CCN(Cc4ccc5c(c4)OCO5)CC3)cc(=O)oc2c1C | 0 | 0 | 1.58µM | ? | 0[0.074 µM] | 0
S=C(NCc1ccco1)Nc1cc(Cl)c(Cl)cc1Cl | 0 | 0 | 0 | ? | 0[10 µM] | 3.2µM
Cc1cc(C)cc(NC(=O)C(OC(=O)c2ccc([N+](=O)[O-])o2)c2ccccc2)c1 (configuration not stated) | 0 | 0 | ? | 0 | 0[10 µM] | 0
CC1(C)C=Cc2cc3ccc(=O)oc3cc2O1 | 0[9.22 µM] | 0 | ? | - | 0 | 0
